Only some compounds are listed: those with a hit (about 2.5% of all), similar ones and a draw of the others.
Cruzain inh noDet: qHTS Assay for Promiscuous and Specific Inhibitors of Cruzain (without detergent); Cruzipain (Trypanosoma cruzi), P25779; purified cruzain, Z-FR-AMC fluorescence, no detergent; Potency, µM, for inactives: max response, negative = inhibition, most hits filed as inhibitors; 200,000 tested, 2.3% active;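 further: plate controls were enzyme without inhibitor for no effect and buffer without enzyme for full effect; nearly all actives have a fitted effect of over 40% in size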
Target sequence (P25779 123-467 limits assumed): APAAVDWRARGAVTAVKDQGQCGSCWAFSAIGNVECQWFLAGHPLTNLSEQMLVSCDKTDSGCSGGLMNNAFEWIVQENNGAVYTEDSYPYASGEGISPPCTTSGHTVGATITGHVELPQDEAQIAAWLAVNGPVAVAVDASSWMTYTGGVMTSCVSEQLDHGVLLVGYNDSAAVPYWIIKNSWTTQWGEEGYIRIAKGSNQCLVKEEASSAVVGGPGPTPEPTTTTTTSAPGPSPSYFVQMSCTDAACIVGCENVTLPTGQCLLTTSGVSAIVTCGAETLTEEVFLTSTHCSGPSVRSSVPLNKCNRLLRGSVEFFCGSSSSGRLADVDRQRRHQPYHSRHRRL
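Purified cruzain at 1.5 nM, pre-incubated 15 min with compound at room temperature in 100 mM sodium acetate pH 5.5, 5 mM DTT, 0.00005% Triton X-100. Reaction started with 2 uM Z-FR-AMC; AMC fluorescence increase over 60 s gives rate.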
Cruzain Triton: qHTS Assay for Promiscuous and Specific Inhibitors of Cruzain (with detergent); purified cruzain, Z-FR-AMC fluorescence, 0.01% Triton; Potency, µM, without a hit: max response, negative = inhibition, most hits filed as inhibitors; 200,000 tested, 0.43% active; AID 1478, 2009;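 further: plate controls were neutral wells for no effect and buffer without enzyme for full effect; nearly all actives have a fitted effect of over 40% in size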
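Purified cruzain (1.5 nM final) was preincubated with compounds for 15 min at room temperature in 100 mM sodium acetate pH 5.5, 5 mM DTT, 0.01% Triton X-100. Reaction started with 2 uM Z-FR-AMC; AMC fluorescence change over 60 s gave activity.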
Papain counter: qHTS Assay for Inhibitors of Papain: Counterscreen for Cruzain Assay; 410 tested, 41% active; shares compounds with Cruzain Triton; Potency, µM, without a hit: max response, negative = inhibition, hits mostly inhibitors; purified papain, Z-FR-AMC fluorescence cleavage;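 further: 0% = no-compound wells and -100% = no-enzyme wells; nearly all actives have a fitted effect of over 35% in size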
The depositor's hits bear a star. The call rests on the fitted dose curve; in most records, active means well fitted curve in the direction sought with a large enough effect; inconclusive means small, poorly fitted or top-dose-only effect, or another doubt; inactive means no such curve, though single readings can be large; an effect the other way counts as inactive or inconclusive. Potency means the concentration at half of the fitted maximal effect.

For CCOc1cc(-c2ccc(OC(=O)c3ccc(C)cc3)c(OC)c2)cc(=O)c2c(C)oc(C)c12 the results were Cruzain inh noDet 1.5% and Cruzain Triton 0.2%.
Screening NNC(=O)Cn1c(SCc2ccccc2)nc2ccccc21 returned Cruzain inh noDet -1.4%, Cruzain Triton 2.8% and Papain counter 2.7%.
COc1ccc(C=O)cc1 was read as Cruzain inh noDet 5.5% and Cruzain Triton 7.7%.
Screening COC(=O)CCC(=O)OC1(C)C(=O)C=C2C=C(CCCNC(=O)OC(C)(C)C)OC=C2C1=O (configuration not stated) returned Cruzain inh noDet 7.1% and Cruzain Triton 3.2%.
Screening CCOC(=O)C1=C[C@@]2(CC)CCCN3CCc4c(n1c1ccccc41)C32 (some centres not stated) returned Cruzain inh noDet -5.5% and Cruzain Triton 0.9%.
Screening CCSc1nnc(NC(=O)c2csc3c2CCCC3)s1 returned Cruzain inh noDet inconclusive and Cruzain Triton 3.0%.
`COc1ccccc1NS(=O)(=O)c1ccc(Cl)c(NC(=S)NC(=O)C2CCCC2)c1` gave Cruzain inh noDet inconclusive and Cruzain Triton -13.2%.
Cc1ccc(-n2nc3c(c2NC(=O)C(C)(C)C)CSC3)c(C)c1 was read as Cruzain inh noDet 6.4% and Cruzain Triton 0.1%.
CN(Cc1ccco1)C(=O)c1ccc2c(c1)N(Cc1ccccc1F)C(=O)c1ccccc1S2 was read as Cruzain inh noDet -14.2% and Cruzain Triton -3.5%.
O=C(CSc1nc(-c2cccs2)cc(C(F)(F)F)n1)NCc1ccco1 was read as Cruzain inh noDet -0.4% and Cruzain Triton -4.0%.
O=S(=O)(c1ccccc1)N1CCC2(CC1)CN(c1ncccn1)C2 was read as Cruzain inh noDet 6.5% and Cruzain Triton -3.2%.
For Cc1ccccc1OCCCCn1c(CCNC(=O)C2CCCCC2)nc2ccccc21 the results were Papain counter 11.2µM*.
`Cn1c(=O)c2c(-c3ccccc3)n(-n3cnnc3)cc2n(C)c1=O` gave Cruzain inh noDet 6.31µM*, Cruzain Triton 8.91µM* and Papain counter 12.6µM*.
For COC(=O)[C@H](Cc1ccccc1)NC(=O)O[C@@H]1C(=O)c2ccc(OC)cc2O[C@H]1c1ccc2c(c1)OCO2 the results were Cruzain inh noDet -16.6% and Cruzain Triton 1.7%.
For Cc1ccc(OCCCn2c(CCNC(=O)C3CCCCC3)nc3ccccc32)cc1 the results were Papain counter 25.1µM*.
`COc1ccc(-c2nc(-c3ccccc3)c(Nc3c(C)cccc3C)o2)cc1` gave Cruzain inh noDet -6.1% and Cruzain Triton 2.0%.
`O=c1oc2ccccc2cc1-c1csc(Cc2nc(-c3ccc(Br)cc3)cs2)n1` gave Cruzain inh noDet 3.16µM*, Cruzain Triton 2.4% and Papain counter 19.6%.
Screening CCOC(=O)C1=NN(c2ccc(OC)cc2)C(c2ccccc2)CC1=O (configuration not stated) returned Cruzain inh noDet -8.6% and Cruzain Triton -11.1%.
`O=C(NCCCc1nc2ccccc2n1CCOc1ccccc1)C1CCCCC1` gave Papain counter 0.4%.
Screening CC(=O)Nc1ccc2c(c1)/C(=C/c1ccc([N+](C)(C)C)cc1)c1ccccc1-2 returned Cruzain inh noDet -9.4% and Cruzain Triton 1.8%.
For Cc1ccccc1NC(=O)CSc1nnc(-c2ccco2)c(-c2ccco2)n1 the results were Cruzain inh noDet 3.16µM*, Cruzain Triton 25.1µM* and Papain counter 14.1µM*.
`O=C(NCCCc1nc2ccccc2n1CCCCOc1ccccc1)C1CCCCC1` gave Papain counter 5.0%.
`Cc1ccc(S(=O)(=O)N2CCC(C(=O)O)(c3ccccc3)CC2)cc1` gave Cruzain inh noDet -6.3% and Cruzain Triton -1.9%.
Screening CCCc1nnc2n1N=C(c1ccc(OC)c(OC)c1)CS2 returned Cruzain inh noDet 9.3% and Cruzain Triton -4.8%.
`COc1ccc(CNC(=O)C(=O)NCC(c2cccs2)S(=O)(=O)c2cccs2)cc1` (configuration not stated) gave Cruzain inh noDet -2.4% and Cruzain Triton -1.7%.
CCC(C)c1ccccc1OCCn1c(CCNC(=O)C2CCCCC2)nc2ccccc21 (configuration not stated) was read as Papain counter -11.2%.
`CC[C@@H](C)[C@H](NC(=O)OC(C)(C)C)c1nnc(S(=O)(=O)Cc2cc(C)ccc2C)o1` gave Cruzain inh noDet 15.8µM*, Cruzain Triton 8.91µM* and Papain counter 15.8µM*.
For Cc1ccc(N=C2NC(=O)/C(=C/c3cccs3)S2)cc1C the results were Cruzain inh noDet inconclusive and Cruzain Triton -6.5%.
O=C(c1cccc(C(=O)N2CCN(c3ncccn3)CC2)c1)N1CCN(c2ncccn2)CC1 was read as Cruzain inh noDet -6.6% and Cruzain Triton 5.7%.
Screening Cc1ccccc1OCCCn1c(CCNC(=O)C2CCCCC2)nc2ccccc21 returned Cruzain inh noDet 2.7%, Cruzain Triton 3.16µM* and Papain counter -18.8%.
`O=C(CSc1nnc(-c2ccco2)c(-c2ccco2)n1)Nc1ccccc1` gave Cruzain inh noDet 20µM*, Cruzain Triton 22.4µM* and Papain counter 25.1µM*.
Nc1nnc(SCC(=O)c2ccccc2)s1 was read as Cruzain inh noDet -9.9% and Cruzain Triton 2.1%.
For Cc1oc(=O)c(NC(=O)c2ccc(Cl)cc2)cc1C(=O)c1ccccc1 the results were Cruzain inh noDet 2µM*, Cruzain Triton 2.51µM* and Papain counter 8.2%.
O=C(O)c1cc2cc(Cl)cc(Cl)c2oc1=O was read as Cruzain inh noDet inconclusive and Cruzain Triton -3.4%.
Screening Cc1ccccc1CN1C(=O)C(O)(c2c[nH]c3ccccc23)c2cc(Cl)ccc21 (configuration not stated) returned Cruzain inh noDet 1.0% and Cruzain Triton -12.9%.
`CCOC(=O)CC(=O)CSc1nnc2c(n1)[nH]c1ccccc12` gave Cruzain inh noDet inconclusive and Cruzain Triton -3.3%.
`CCOC(=O)c1c(NC(=O)/C=C/c2ccc3c(c2)OCO3)sc(C)c1C` gave Cruzain inh noDet 1.8% and Cruzain Triton 3.0%.
Screening O=C(NCCCc1nc2ccccc2n1CCCOc1ccccc1)C1CCCCC1 returned Papain counter 10.1%.
Screening Cc1oc(=O)c(NC(=O)c2ccccc2)cc1C(=O)c1ccccc1 returned Cruzain inh noDet 0.794µM*, Cruzain Triton 3.16µM* and Papain counter 5.0%.
`O=C1/C(=C/c2ccco2)CCc2ccccc21` gave Cruzain inh noDet 2µM*, Cruzain Triton 2.24µM* and Papain counter 28.2µM*.
`Oc1ccc2ccccc2c1C1Nc2cccc3cccc(c23)N1` gave Cruzain inh noDet inconclusive and Cruzain Triton -7.4%.
O=c1oc2ccccc2c(O)c1/C=N/c1nc(-c2ccc(O)c(O)c2)cs1 was read as Cruzain inh noDet 3.7% and Cruzain Triton 1.5%.
Screening COc1ccc(S(=O)(=O)N(C)c2ccc(OCC(=O)Nc3cc(C)on3)cc2)cc1 returned Cruzain inh noDet -7.0% and Cruzain Triton -1.2%.
Screening COc1ccc(N2CCN(Cc3cccn3-c3nnc(N4CCN(C5CCCCC5)CC4)s3)CC2)cc1 returned Cruzain inh noDet -8.4% and Cruzain Triton -1.8%.
CCOc1ccccc1NC(=O)C1CCN(S(=O)(=O)c2c(C)noc2/C=C/c2ccc(C)cc2)CC1 was read as Cruzain inh noDet -8.0% and Cruzain Triton -1.7%.
Screening CC(C)(C)c1ccc(-c2nnc(SCC(=O)c3ccc4c(c3)OCCO4)o2)cc1 returned Cruzain inh noDet -11.1% and Cruzain Triton 1.1%.
`COc1ccccc1OCCCn1c(CCNC(=O)C2CCCCC2)nc2ccccc21` gave Papain counter 28.2µM*.
